FLuc inh: blocks Photinus pyralis firefly luciferase activity; P08659; purified firefly luciferase, luminescence, 8 min; Potency, µM (series often up to 57.1 µM), for inactives: top-dose activity change, negative = inhibition, most hits filed as inhibitors; 2.2% of 72,000 active; AID 411; note: nearly all actives have a fitted effect of over 40% in size
Target sequence (P08659 whole entry, looked up): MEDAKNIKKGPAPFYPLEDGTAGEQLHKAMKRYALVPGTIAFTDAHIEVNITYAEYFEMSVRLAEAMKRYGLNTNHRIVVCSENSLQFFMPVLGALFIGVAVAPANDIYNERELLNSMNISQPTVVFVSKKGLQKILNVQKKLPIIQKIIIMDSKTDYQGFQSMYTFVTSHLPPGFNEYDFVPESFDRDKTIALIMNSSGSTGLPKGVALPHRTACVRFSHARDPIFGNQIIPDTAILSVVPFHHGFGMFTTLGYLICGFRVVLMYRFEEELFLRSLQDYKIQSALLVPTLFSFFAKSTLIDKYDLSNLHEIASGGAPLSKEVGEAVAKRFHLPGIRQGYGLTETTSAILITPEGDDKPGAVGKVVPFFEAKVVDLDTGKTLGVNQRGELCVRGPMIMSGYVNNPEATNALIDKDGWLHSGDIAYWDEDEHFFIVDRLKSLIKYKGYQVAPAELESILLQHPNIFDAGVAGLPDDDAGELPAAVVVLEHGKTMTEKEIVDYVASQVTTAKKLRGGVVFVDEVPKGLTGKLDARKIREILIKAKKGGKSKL
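Luminescence read-out after 8 min at room temperature; enzyme reaction used luciferin plus 10 uM ATP (linear range) in imidazole buffer pH 7.2 with KCl, MgCl2, Tween 20 and BSA. Each sample was run as a titration.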
p53ts 32C kill: cytotoxicity in p53ts cells at permissive temperature | H1299-p53A138V at 32C, ATP luminescence viability, 24 h | 0.93% of 130,000 active | Potency, µM (top dose mostly 46.1 µM), inactives show at the top dose activity change, negative = cytotoxicity, most hits filed as cytotoxic | AID 924;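 note: 0% = DMSO and -100% = full killing by reference compound; nearly all actives have a fitted effect of over 55% in size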
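Viability by ATPlite luminescence after 24 h compound treatment (up to 46 uM) at the permissive 32C. Cells are H1299 carrying p53 A138V. Scale runs from DMSO basal to 100 uM tamoxifen as full kill; AC50 from Hill fits.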
p53ts 39C kill: kills p53ts cells at the nonpermissive temperature; H1299-p53A138V viability at 39C, ATP luminescence, 24 h; Potency, µM (titrated, usually from 46.1 µM), for inactives: at the top dose activity change, negative = cell killing, hits mostly cytotoxic; 1.5% of 130,000 active; note: nearly all actives have a fitted effect of over 55% in size
An asterisk follows results filed as active; u = inconclusive; x = not tested or not shown; [ ] = dose if it differs, or a comment. This is a sample that favours compounds with a hit; in the whole collection about 2.6% have one here. Calls come from the whole dose curve; as a rule, active = well fitted curve in the direction sought with a large enough effect; inconclusive = small, poorly fitted or top-dose-only effect, or another doubt; inactive = no such curve, though single readings can be large; an effect the other way counts as inactive or inconclusive. Unless noted, % is set by controls: 0 for no effect and ±100 for the full control effect; potency is the fitted concentration of half-maximal effect.

SMILES	FLuc inh	p53ts 32C kill	p53ts 39C kill
Cc1c(C(=O)NCC2CCCO2)oc2ccc3c(c12)C(=O)CC(C)(C)O3 (centres undefined)	x	13µM*	u
COc1cc(C2C(=O)N(C3CCCCC3)CC(=O)N2CCC2=CCCCC2)ccc1OC(C)C (centres undefined)	x	1%	1%
O=C(Nc1cccnc1)c1ccccc1Oc1ccccc1	1%	7%	2%
O=C(c1ccccc1)c1nnc(-c2ccccc2F)o1	4µM*	-9%	3%
CC(C)(C)c1ccc(S(=O)(=O)N2CCN(CCC#N)CC2)cc1	4%	3%	13%
COc1ccc(NC(=O)c2cc3n(n2)C(C(F)(F)F)CC(c2ccco2)N3)cc1 (centres undefined)	-5%	-1%	5%
CS(=O)(=O)c1ccc(Sc2nc3ccccc3s2)c([N+](=O)[O-])c1	x	x	22µM*
O=C(O)c1cc2c(s1)-c1ccccc1OC2	1%	6%	-2%
O=C(Nc1c(Cl)cccc1Cl)c1cc(-c2ccc3c(c2)OCO3)on1	x	-6%	-5%
O=C(c1cc(-c2ccc3c(c2)OCO3)on1)N1CCN(c2ccccc2)CC1	u	u	-24%
CCN(CC)CCn1c(=N)n(CC(O)COc2ccccc2C)c2ccccc21 (centres undefined)	x	u	16µM*
CCOC(=O)c1oc2nc3c(cc2c1N)COC(C)(C)C3	-27%	-27%	-20%
C=CCNc1nc(N)c(C(=O)Nc2cc(C)on2)s1	20µM*	u	u
COc1ccc(C(=O)N2CCN(C(=O)c3cc(OC)c(OC)c(OC)c3)CC2)cc1	-4%	-4%	4%
CCOc1ccccc1NC(=O)N(Cc1ccc(C)o1)C1CCN(C(C)=O)CC1	x	-6%	x
CCN(CC)CCCC(C)Nc1c2ccc(Cl)cc2nc2ccc(OC)cc12 (centres undefined)	x	5µM*	10µM*
CCS(=O)(=O)c1ncc(Cl)c(C(=O)Nc2ccc(S(=O)(=O)N(C)c3ccccc3)cc2)n1	x	u	3.2µM*
COc1ccc(C)c2sc(N3CCCC3)nc12	-2%	0%	7%
Cc1ccc(NC(=O)Cn2c(=O)n(CCc3ccccc3)c(=O)c3c4c(sc32)CCCC4)cc1C	x	9%	-22%
c1cncc(Nc2nc(-c3cccnc3)cs2)c1	-3%	9%	2%
CCN(c1cccc(C)c1)S(=O)(=O)c1ccc(O)c(C(=O)O)c1	x	7%	11%
N#Cc1c(C(F)(F)F)cc(-c2cccs2)nc1SCC(=O)Nc1cccc(Br)c1	x	-15%	13µM*
O=C(NCCCN1CCOCC1)c1ccc(-n2c(=O)c(=O)[nH]c3ccccc32)cc1	x	8%	1%
Cc1ccc(-c2nnc(SCC(=O)NCCC(C)C)nc2-c2ccc(C)cc2)cc1	x	30%	-8%
CCCN(C(=O)c1cc2c(s1)-c1ccccc1SC2)c1ccccc1F	x	-3%	25µM*
SMILES	FLuc inh	p53ts 32C kill	p53ts 39C kill
COc1ccc(-c2nc(C#N)c(NCc3ccc(C)cc3)o2)cc1OC	-5%	-2%	-4%
COc1cccc(CNc2ncc(Br)cc2Br)c1O	-12%[25.5 µM]	x	x
CCOC(=O)c1cnc(-n2nc(C)cc2C)nc1N(C)C	13µM*	3.2µM*	2µM*
O=C(Nc1cccc(-c2cn3ccsc3n2)c1)c1ccccc1	25µM*	u	16µM*
Cc1ccc(Cn2c(SCC(=O)NCc3ccccc3Cl)nc3ccsc3c2=O)cc1	x	7%	10µM*
c1c2c(cc3sc(N4CCOCC4)nc13)OCO2	16µM*	10µM*	u
CCc1ccccc1NC(=O)Nc1cc(C(=O)NCc2ccc(OC)cc2)ccc1N1CCCC1	x	-22%	u
CC(C)CCNC(=O)c1cccc(Nc2nc3ccccc3n3nnnc23)c1	x	u	10µM*
CCOc1ccc(NC(=O)c2c(NC(=O)Cc3ccccc3)sc3c2CCCC3)cc1	x	-7%	-22%
Cc1ccc(OCCSc2nc3ccccc3n2CC(=O)N2CCOCC2)cc1	x	u	1%
CCOC(=O)C1(C)C=C(Nc2cccc(C(=O)O)c2)C(=O)N1c1ccccc1 (centres undefined)	x	6%	12%
CCC(=O)N1CCc2cc(S(=O)(=O)CCC(=O)Nc3ccc(OC(F)(F)F)cc3)ccc21	x	2%	21%
CC1=C(C(=O)Nc2ccccc2)C(c2cc(Br)ccc2F)n2ncc(C(=O)Nc3ccccc3)c2N1 (centres undefined)	x	9%	-11%
Cc1ccc2c(c1)N(C(=O)N1CCC(C(=O)NCc3cccc(Br)c3)CC1)CCO2	x	5%	u
CC(=O)OCC(=O)NCc1ccc2c(c1)OCO2	1%	4%	14%
COc1cccc(CNC(=O)CCn2nc(C)c3c(C)n(-c4ccccc4)nc3c2=O)c1	x	-2%	5%
COc1ccc(NC(=O)Cc2csc(COc3cccc(C)c3)n2)cc1OC	x	-12%	-9%
COc1ccc(OC)c(NC(=O)Cn2cc(S(=O)(=O)c3ccccc3)c(=O)c3cc(C)ccc32)c1	x	-3%	15%
N=c1cc(C2(O)CCCCC2)n2c(nc3ccccc32)s1	1µM*	1µM*	1.3µM*
COc1cc2nc(NCCc3cccc(C)c3)n3nc(-c4ccccc4)nc3c2cc1OC	x	5%	-13%
CC(C)(C)CC(C)(C)c1ccc(O)c(Cc2ccc(Cl)cc2Cl)c1	x	u	25µM*
CN1C=CC(=C2C(=O)c3ccccc3C2=O)C=C1	7.9µM*	13µM*	10µM*
CSc1ncc(C(=O)NCc2ccc(Cl)cc2)c(C(F)(F)F)n1	x	8%	x
Cc1c(-c2nc(N)nc(Nc3ccccc3F)n2)oc2ccccc12	13µM*	-8%	-17%
Cc1cccc(-c2cc3nc4c(c(N5CCOCC5)n3n2)CCCC4)c1	16µM*	-12%	-6%
SMILES	FLuc inh	p53ts 32C kill	p53ts 39C kill
Cc1ccc(CNC(=O)c2sc3nc(-c4ccccc4)cn3c2C)cc1	x	-3%	-22%
COc1ccccc1Nc1c2c(nc3ccc(NC(=O)c4cccc(F)c4)cc13)CCCC2	x	10µM*	5µM*
C[C@H](N[C@@H](C)COc1ccccc1)[C@H](O)c1ccc(O)cc1	-2%[25.5 µM]	12%[20.6 µM]	7%[20.6 µM]
Oc1c(I)cc(I)c2cccnc12	-2%[25.5 µM]	u	7.9µM*
CCCCN(CCCC)CCCNC(=O)c1ccc2nc(N3CCCCC3)sc2c1	x	5%	-14%
CCN1CCN(Cc2ccc(NC(=O)Nc3ccccc3)cc2)CC1	13µM*	u	u
O=C(Cn1cnc2ccccc2c1=O)OCC(=O)c1ccc2c(c1)OCCO2	-2%	9%	10%
Oc1ccc(Cl)c2cccnc12	x	-10%	-14%
CC(=O)Nc1cccc(NC(=O)Nc2ccc(C(C)=O)cc2)c1	13µM*	u	u
CCC(NC(=O)c1ccccc1NC(=O)c1ccccc1)C(=O)O (centres undefined)	0%	0%	-8%
CCCCn1c(NC(=O)c2ccccc2)c(C#N)c2nc3ccccc3nc21	-4%	u	6.3µM*
CCOc1ccc(C2=CC(c3cccc(Br)c3)n3c(nc4ccccc43)N2)cc1Cl (centres undefined)	x	-7%	-18%
CCOc1ccc(CNC(=O)c2cc3cc(S(=O)(=O)N4CCCCC4)ccc3n2C)cc1	x	9%	-18%

Assay outcomes as filed in PubChem.
